Data reported in PubChem BioAssay (NCI).
Compounds without any hit were thinned out: in the full panel of roughly 83,000, 20% have a hit.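 In brief: 96-well plates, 48 h treatment, single concentration, percent growth endpoint.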 Values without a mark were called inactive. Calls of active or inactive are those of the source. Rule for the calls: active = growth percent below 10; inactive = the rest.

Tests used:
Test in all cases: NCI-60 one-dose screen, 48 h (100 = growth as untreated, 0 = no growth, -100 = all killed)
Details in all cases: 10 µM unless noted
HCT-15 colon = tested on: HCT-15 colon
SNB-19 CNS = tested on: SNB-19 CNS
U251 CNS = tested on: U251 CNS
PC-3 prostate = tested on: PC-3 prostate
SK-MEL-5 melanoma = tested on: SK-MEL-5 melanoma
UACC-62 melanoma = tested on: UACC-62 melanoma
LOX IMVI melanoma = tested on: LOX IMVI melanoma
SK-MEL-28 melanoma = tested on: SK-MEL-28 melanoma
SNB-75 CNS = tested on: SNB-75 CNS

| Compound | growth (HCT-15 colon) | growth (SNB-19 CNS) | growth (U251 CNS) | growth (PC-3 prostate) | growth (SK-MEL-5 melanoma) | growth (UACC-62 melanoma) | growth (LOX IMVI melanoma) | growth (SK-MEL-28 melanoma) | growth (SNB-75 CNS) |
| --- | --- | --- | --- | --- | --- | --- | --- | --- | --- |
| O=c1nc(-c2ccccc2)c2cc(-c3ccc(C(F)(F)F)nc3)ccc2[nH]1 | 97.8% | 101% | 105% | 96.2% | 94.8% | 97.3% | 93.1% | 108% |  |
| CCCn1cnc2c(c1=N)C(c1ccc(F)cc1)c1sc3c(F)cccc3c1O2 (stereo not drawn) | 28% | 35.4% | 30.8% | 50.1% | 42.2% | 12.1% | 43.4% | 56% | 26% |
| C[C@H](C(=O)N(CCc1ccc(Cl)c(Cl)c1)Cc1cncs1)[C@@H]1CC[C@H](C[C@H](C)n2cc(CN3CCC(c4ccc(Cl)cc4)CC3)nn2)O1 | 99.6% | 94.5% | 100% | 86.5% | 101% | 90.3% | 98.3% | 102% |  |
| COc1ccc(Oc2nc(Nc3ccc(N4CCOCC4)cc3)ncc2NC(=O)Nc2cc(OC)cc(OC)c2)cc1 | 82.9% | 28.3% | -35.8% (active) | 11.6% | -32.8% (active) | -8.63% (active) | 24.1% | 5.33% (active) | 53.3% |
| O=C(Nc1ccccc1[N+](=O)[O-])c1ccc(Cl)c(Cl)c1 | 91% | 101% | 86.1% | 80.3% | 84.2% | 87.2% | 85.9% | 105% | 69.6% |
| O=C(O)c1ccc(-c2ccc(/C=N/Nc3nc(Nc4ccccc4)nc(N4CCCCC4)n3)o2)cc1 | 55.3% | 61% | 43.2% | 65.6% | 71.5% | 67.6% | 68.6% | 78.9% | 65.7% |
| COc1cccc(Nc2ncnc3cc(NC(=O)CCl)ccc23)c1 | -43.2% (active) | -38.6% (active) | -99.2% (active) | -80.3% (active) | -85.8% (active) |  | -74.6% (active) | -33.7% (active) | -79.9% (active) |
| COC(=O)/C=C1/SC(=Nc2ccc([N+](=O)[O-])cc2)N(CCc2c[nH]c3ccc(O)cc23)C1=O | 46.9% | 40.3% | 36.3% | 38.6% | 50.5% | 30.1% |  | 52.7% | 54.4% |
| Cn1cc(-c2csc(-c3cn(CCCN4CCOCC4)c4ccccc34)n2)c2cccnc21 | 55.5% | 90.8% | 64.3% | 68% | 64.6% | 92.5% | 79% | 88.6% | 82.6% |
| C=C1CC[C@@H]2C(C)(C)[C@@H](O)CC[C@@]2(C)[C@@H]1COc1ccc2ccc(=O)oc2c1 | 66.7% | 85.8% | 75.8% | 49.7% | 61.7% | 55.1% | 82.8% | 92.3% | 83.8% |
| O=c1c2ccccc2c(=O)c2c1sc1c(=O)c3ccc(O)cc3c(=O)c12 | -65.4% (active) | -92% (active) | -65.8% (active) | -12.7% (active) | -96.2% (active) | -73.2% (active) | -61% (active) | -65% (active) | -96.4% (active) |
| COc1cccc(NCc2nnc(Nc3ccc(Cl)cc3)c3ccccc23)c1 | -18.1% (active) | 17.8% | -56.2% (active) | -13.6% (active) | -98.5% (active) | -29.2% (active) | -58.7% (active) | -16.1% (active) | -6.06% (active) |
| O=C(/C=C(O)/C=C/c1cccc2[nH]ccc12)/C=C/c1cccc2[nH]ccc12 | 61.5% | 72.6% | 45.2% | 66.8% | 76% | 68% | 63.7% | 97.6% | 92.2% |
| COc1ccc(C2=CC(c3cc(OC)c(OC)c(OC)c3)n3ncnc3N2)cc1 (stereo not drawn) | 14.5% | 36% | 6.34% (active) | 21.7% | 1.68% (active) | 51.9% | 22.2% | 54.3% | 40.4% |
| CC1CCN(C(=S)SCC(=O)NC(=O)c2ccccc2)CC1 | 109% | 111% | 106% | 102% | 113% | 106% | 96.9% | 111% | 96.5% |
| Fc1cc(Nc2ccc3c(OCCCN4CCOCC4)cccc3n2)ccc1Cl | -13.4% (active) | 17.8% | 14.4% | 30.6% | 63.6% | -31.7% (active) | -78.7% (active) | -35.8% (active) | 37.3% |
| Cc1ccc(C)c2c(C)c(C(=O)Nc3cccc(-n4cccn4)c3)oc12 | 49% [50 µM] | 87.2% [50 µM] | 70.9% [50 µM] | 38.8% [50 µM] | 44.3% [50 µM] | 73.9% [50 µM] | 62.2% [50 µM] | 86.7% [50 µM] | 86.6% [50 µM] |
| N#Cc1nc(-c2ccccc2)oc1S(=O)(=O)N1CCN(c2ccc(F)cc2)CC1 | 25.5% | 87.6% | 82.1% | 67.5% | 86.1% | 75.6% | 15.2% | 94.7% | 96.9% |
| O=C(Nc1ncc(Cc2cc(C(F)(F)F)ccc2Cl)s1)c1cccs1 | 21.9% | 65% | 42.5% | 50.1% | 37.7% |  | 58.8% | 67.5% | 72% |

| Compound | growth (HCT-15 colon) | growth (SNB-19 CNS) | growth (U251 CNS) | growth (PC-3 prostate) | growth (SK-MEL-5 melanoma) | growth (UACC-62 melanoma) | growth (LOX IMVI melanoma) | growth (SK-MEL-28 melanoma) | growth (SNB-75 CNS) |
| --- | --- | --- | --- | --- | --- | --- | --- | --- | --- |
| Cc1ccc(CNc2c3ccccc3nc3ccccc23)cc1 | 15.6% | 29.7% | 26% | 24.3% | 30.1% | 43.4% | 11.8% | 59.5% | 41.7% |
| O=C(Nc1ccccc1N1CCCC1=O)c1oc2ccc(F)cc2c1-c1cnn(-c2ccccc2)c1 | 44.9% [50 µM] | 54.5% [50 µM] | 62.8% [50 µM] | 39.7% [50 µM] | 10.6% [50 µM] | 46.1% [50 µM] | 42.2% [50 µM] | 72% [50 µM] | 14.8% [50 µM] |
| O=C1/C(=C/c2ccc(F)cc2)CN(C(=O)C(Cl)Cl)C/C1=C\c1ccc(F)cc1 | -57.9% (active) | -87% (active) | -95.5% (active) | -74.3% (active) | -64.9% (active) | -61.1% (active) | -90.2% (active) | -72.1% (active) | -61.2% (active) |
| Cc1nc2sc(C(=O)Nc3cccc(Br)c3C)c(N)c2cc1C(O)c1ccccc1 (stereo not drawn) | 10.8% | 25.4% | 2.74% (active) | 18.3% | -50.9% (active) | 18.5% | 16.3% | 55.9% | 52.6% |
| C#CCO[C@H]1CC(CC#C)(CC#C)C(=O)[C@@H]2[C@H]1[C@H]1C[C@@H]3[C@@]4(C)CCC[C@@](C)(C(=O)OC)[C@@H]4CC[C@@]23C=C1C(C)C | 98.2% | 93.4% | 96.3% | 58.8% | 101% | 78.6% | -86.6% (active) | 99.1% | 93.9% |
| C=CC(=O)Nc1ccc(Nc2nccc(-c3ccc(N4CCCC4)c(C#N)c3)n2)cc1 | -36.7% (active) | 41.5% | 5.57% (active) | 23.6% | 15.4% | 52.9% | 69.4% | -46.1% (active) | 15.4% |
| COc1ccc(C(=O)/C=C/c2ccc(Cl)cc2)cc1S(=O)(=O)Nc1c(N)nc(SC)[nH]c1=O | 65.7% | 8.18% (active) | -4.2% (active) | 39.1% | 74.1% | 62.3% | 2.64% (active) | 97.4% | 33.4% |
| COc1ccc(C(=O)N2c3ccccc3Sc3ccccc32)c(C(F)(F)F)c1 | 18% | 30.8% | 19% | 15.5% | 5.29% (active) | 31.6% | 16.7% | 52% | 29.3% |
| COc1cnc2c(c1)C(=O)c1c-2n(CCCCl)c(=O)c2ccncc12 | 75.5% | 55.4% | 33.6% | 54% | 34.3% | 23.7% |  | 99.3% | 55.6% |
| O=S(=O)(Oc1ccc(Br)cc1)c1ccc(Cl)cc1 | 97.6% | 103% | 106% | 91.7% | 101% |  | 95.1% | 103% | 121% |
| CC1(C)CC(=O)c2c(nn(-c3ccc(Br)cc3)c2-c2cn(-c3ccccc3)nc2-c2cccnc2)C1 | 94.9% | 92.5% | 91.7% | 71.7% | 97.2% | 76.7% | 85.5% | 113% | 84.3% |
| COC(=O)c1nc(-c2ccccc2)oc1S(=O)(=O)NCC(c1ccc(Cl)cc1)N1CCOCC1 (stereo not drawn) | 44.2% | 89.4% | 72.8% | 50% | 86.4% | 80.9% | 48.7% | 94.3% |  |
| COc1ccc(-c2nc(/C=C3\C(=O)N(C)c4ccccc43)c3ccccn23)cc1 | 90% | 78.7% | 75.1% | 86.9% | 65.5% | 68.5% | 65.2% | 99.6% | 51.1% |
| O=C(O)COc1ccc(Cl)c(Cl)c1 | 111% | 117% | 108% | 100% | 105% | 104% |  | 116% | 107% |
| Cc1cccc(-c2nc(Nc3ccc4ncsc4c3)c3ccccc3n2)n1 | 70.7% | 102% | 77% | 14.7% | 42.4% | 80.8% | 93.2% | 98.2% | 105% |
| O=C1c2ccccc2C(=O)c2c1c(C(=O)NCc1ccccc1)c1ccccn21 | 114% | 93.9% | 93.6% | 95.4% | 99.6% | 92.2% | 103% | 113% |  |
| CCCCCCCC/C=C\CCCCCCCCOc1ccc(CC(=O)NCC[N+]2(C)CCOCC2)cc1 | 90.8% | 38.7% | 15.4% | 12.5% | 99% | 57.5% | 84.2% | 93.7% | 41.2% |
| Fc1cccc(-c2ccc3c(c2)C2(CCNCC2)CN3)c1 | 94.9% | 112% | 107% | 98.1% | 97.4% | 87.4% | 92.2% | 116% | 92% |
